Bioassay records from PubChem BioAssay.
An excerpt weighted towards active compounds, which were near 3.2% of everything screened.
LmPK inh = qHTS Assay for Inhibitors of Leishmania Mexicana Pyruvate Kinase (LmPK) | Q27686 | purified LmPK, Kinase-Glo ATP luminescence, 1 h | Potency, µM (titrated, usually from 57.5 µM), inactives show at the top dose activity change, negative = inhibition, usual class: inhibitors | 290,000 tested, 0.37% active
Target sequence (Q27686 whole entry, looked up): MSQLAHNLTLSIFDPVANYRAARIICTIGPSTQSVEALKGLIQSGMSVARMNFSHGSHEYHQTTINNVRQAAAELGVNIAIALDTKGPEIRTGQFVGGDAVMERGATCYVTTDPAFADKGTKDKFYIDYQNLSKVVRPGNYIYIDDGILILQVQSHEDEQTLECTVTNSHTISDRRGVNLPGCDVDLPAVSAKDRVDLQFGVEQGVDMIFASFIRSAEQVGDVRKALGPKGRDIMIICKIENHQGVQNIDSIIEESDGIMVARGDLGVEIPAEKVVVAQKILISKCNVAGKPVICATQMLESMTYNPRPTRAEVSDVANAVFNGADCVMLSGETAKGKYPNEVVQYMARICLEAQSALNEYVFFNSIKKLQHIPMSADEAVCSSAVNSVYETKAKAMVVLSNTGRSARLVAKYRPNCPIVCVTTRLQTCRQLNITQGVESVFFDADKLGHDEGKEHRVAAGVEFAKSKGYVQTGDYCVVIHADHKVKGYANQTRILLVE
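Purified LmPK (0.1 nM) converted ADP (0.1 mM) to ATP with PEP (0.5 mM) in imidazole buffer pH 7.2 with KCl and MgCl2, 1 h at room temperature. ATP was read by Kinase-Glo luminescence; data normalized to uninhibited and no-enzyme controls.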
AMA1-RON2 inh = qHTS for Inhibitors of AMA1-RON; Towards Development of Antimalarial Drug Lead: Primary Screen. AID 720542, 2013. 360,000 tested, 0.2% active. Potency, µM (doses to about 58.2 µM), without a hit: at the top dose activity change, negative = inhibition, actives largely listed as inhibitors. AlphaScreen AMA1-biotinylated RON2 peptide binding;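 note: 0% = vehicle wells and -100% = peptide control; nearly all actives have a fitted effect of over 45% in size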
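AMA1 (3D7) with his tag at 25 nM final met compounds first, then biotinylated RON2 peptide at 25 nM; detection used donor plus acceptor beads, 10 µg/mL apiece, read by AlphaScreen after 30 min at room temperature.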
RE007 growth inh = qHTS Assay for Inhibitors of the HIV-1 protein Vpr | Potency, µM (series often up to 92.2 µM), without a hit: at the highest dose activity change, negative = less growth, most hits filed as inhibitors | AID 651644, 2012 | S. pombe RE007 Vpr strain, BacTiter-Glo ATP luminescence, 24 h | 360,000 tested, 0.21% active; active = well fitted falling curve with a large enough effect; inconclusive = small, poorly fitted or top-dose-only effect; inactive = no such curve, though single readings can be large or run the other way; note: nearly all actives have a fitted effect of over 50% in size
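Fission yeast strain RE007, carrying one chromosomally integrated HIV-1 vpr copy, was seeded at OD 0.01 in PMG+AL medium with 23 nL pinned compound. After 24 h at 30 °C and 99% humidity, viability was read by BacTiter-Glo luminescence.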
TbPYK inhibitor = qHTS of Trypanosoma Brucei Inhibitors | pyruvate kinase (Trypanosoma brucei), Q57TT1 | TbPYK enzyme, Kinase-Glo Plus ATP luminescence, 45 min | Potency, µM (doses to about 76.8 µM), for the others: top-dose activity, negative = inhibition, hits mostly inhibitors | 410,000 tested, 0.12% active | AID 624173, 2012; note: nearly all actives have a fitted effect of over 50% in size
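Quantitative HTS: titrated library compounds versus trypanosomal pyruvate kinase in TEA buffer (pH 7.2) containing KCl, MgCl2, BSA and Tween-20. Reactions were initiated with ADP, 130 uM final. Kinase-Glo Plus luminescence was read after 45 min at RT.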
Sm TGR block = qHTS Assay for the Inhibitors of Schistosoma Mansoni Peroxiredoxins; Schistosoma mansoni thioredoxin glutathione reductase (TGR), Q962Y6; purified TGR, DTNB reduction, TNB absorbance 405 nm; Potency, µM (series often up to 114 µM), inactives show top-dose activity change, negative = inhibition, most hits filed as inhibitors; 360,000 tested, 3% active; AID 485364, 2010; note: nearly all actives have a fitted effect of over 60% in size
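Kinetic colorimetric format: TGR-catalysed, NADPH-driven DTNB reduction monitored via TNB absorbance. Enzyme dispensed at 20 nM; compound exposure 15 min at room temperature before reaction start.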
An asterisk follows results filed as active; ? = inconclusive; . = no result shown; [ ] = dose if it differs, or a comment. Unless noted, calls come from the whole dose curve; as a rule, active = well fitted curve in the direction sought with a large enough effect; inconclusive = small, poorly fitted or top-dose-only effect, or another doubt; inactive = no such curve, though single readings can be large; an effect the other way counts as inactive or inconclusive. Unless noted, % is set by controls: 0 for no effect and ±100 for the full control effect; potency is the fitted concentration of half-maximal effect.

SMILES | LmPK inh | AMA1-RON2 inh | RE007 growth inh | TbPYK inhibitor | Sm TGR block
CCOc1ccc(C2C(C(=O)Nc3ccccc3C)=C(C)Nc3nnnn32)cc1 (stereo not drawn) | . | . | . | 4% | -1%
COC(=O)c1cnc(SC)nc1C | -1% | 2.8µM* | -3% | -4% | 7%
Cc1cccc(-n2c(Cc3ccccc3)n[nH]c2=S)c1 | 7.1µM* | 20% | 21% | ? | -10%[57.1 µM]
N#Cc1c(N)sc(=S)c2c1CCCC2 | 5% | 34% | -22% | -13% | 28µM*
CC1=C(C(=O)Nc2cccnc2)C(c2ccccc2)n2nc(SCc3ccccc3F)nc2N1 (stereo not drawn) | . | . | . | 3% | -9%
CC(C)CCNC(=O)C(=O)Nc1c2c(nn1-c1ccc(Cl)cc1)CSC2 | . | . | . | 10% | 1%
O=C(NCc1ccco1)C1CCN(C(=O)c2ccc(Cl)cc2)CC1 | . | -7% | -12% | 3% | -11%
COC(=O)N1C2CC3(C)CC(=O)CC1(C)C3c1ccccc12 (stereo not drawn) | -3%[11.5 µM] | . | . | . | .
COc1ccccc1CNC(=O)c1cnc2sc(N3CCCCCC3)nn2c1=O | . | . | . | -2% | -5%
CCN1C(=O)c2ccccc2S(=O)(=O)c2ccc(C(=O)NCc3ccccc3)cc21 | . | . | . | 0% | 9%
CC1(C)Cc2c(ccc3ccccc23)/C(=C/C#N)N1 | -3% | 0% | 8% | -8% | 45µM*
Cc1ccccc1C(=O)NCc1nc2cccnc2n1Cc1ccccc1 | . | . | . | 3% | 4%
COc1ccc(C(=O)N2CCC3(CC2)OCCO3)cc1 | 2% | 8% | 18% | -1% | -21%
COc1cc2c(cc1OC)-c1c(OC)c(OC)cc3c1C(C2)N(C)CC3 (stereo not drawn) | -3% | -1% | -2% | -9% | ?
Cc1cccc(N2CCn3c2nc2c3c(=O)n(C/C=C/c3ccccc3)c(=O)n2C)c1 | . | . | . | 2% | -27%
CCOC(=O)CSc1nnc(-c2ccco2)n1-c1ccc(C)cc1 | 4% | 7% | 13% | 2% | ?
O=C(/C=C/c1ccc(Cl)cc1)NC(=S)Nc1ccc(C(=O)O)cc1 | -2% | -8% | 1% | -1% | 10µM*
Nc1ccccc1SC1CC(=O)N(c2ccc(Cl)c(Cl)c2)C1=O (stereo not drawn) | 2% | 0% | . | -2% | 5%
CCOc1ccccc1CNC(=O)c1cc2c(=O)n(Cc3ccccc3)ccc2nc1C | . | . | . | -8% | -9%
O=C(O)c1ccc2cccc(O)c2n1 | 3% | 87% | 23% | 9% | -9%
Cc1ccc(-c2cc(C(=O)N3CCCC(C(F)(F)F)C3)c3ccccc3n2)o1 (stereo not drawn) | . | 6% | 0% | -5% | 28µM*
O=C(Nc1nc(-c2ccccn2)cs1)c1ccc([N+](=O)[O-])o1 | -8% | 2% | -7% | ? | 10µM*
CN(C)S(=O)(=O)c1ccc(C(=O)NCCSc2c(-c3ccc(Br)cc3)[nH]c3ccccc23)cc1 | . | . | . | 2% | 6%
CCCn1nc([N+](=O)[O-])c(C(C#N)c2nc3ccccc3o2)c(Cl)c1=O (stereo not drawn) | -22% | ? | -12% | 5% | 2.2µM*
Cc1cccc(-c2noc(-c3ccc4c(c3)OCO4)n2)c1 | 7% | 5% | -1% | -5% | 0%
SMILES | LmPK inh | AMA1-RON2 inh | RE007 growth inh | TbPYK inhibitor | Sm TGR block
S=c1nc(-c2csc3c2CCCC3)[nH][nH]1 | -2% | 85% | -4% | ? | 35µM*
CS(=O)(=O)N1CCN(c2ccc(NC(=S)NC(=O)c3cccs3)cc2)CC1 | 8% | 0% | 7% | -5% | -12%
CCC(=O)OCc1cnc(C)c2oc(=O)c(C(=O)Nc3ccc(CC)cc3)cc12 | . | . | . | -4% | 6%
COc1cccc(-c2nc(CS(=O)(=O)CC(=O)Nc3ccccc3C)c(C)o2)c1 | 10% | 19% | -3% | 1% | -31%
Cc1occc1C(=O)Nc1cc(C(C)(C)C)on1 | 13µM* | -5% | -26% | ? | -11%
COc1ccc(OC)c(C(C)NC(=O)Cn2c(=O)cc(C)c3c(C)nn(-c4ccc(C)cc4)c32)c1 (stereo not drawn) | . | . | . | 1% | 0%
Oc1c(C(Nc2ccccn2)c2ccccn2)ccc2cccnc12 (stereo not drawn) | 0% | -93% | ? | 50% | 22µM*
C=CCN1C(=O)c2ccc(C(=O)N(C)CC(=O)Nc3ccccc3Cl)cc2C1=O | . | 2% | -12% | -11% | 4%
CC(=O)c1c(COC(=O)c2ccco2)nc2ccccc2[n+]1[O-] | 12% | -5% | -9% | 0% | 40µM*
CCS(=O)(=O)N1N=C(c2ccc(C)cc2)CC1c1cc2ccc(OC)cc2nc1Cl (stereo not drawn) | . | . | . | -1% | 7%
COc1ccc(CNC(=O)C(c2cccs2)N(Cc2ccco2)C(=O)Cc2cccs2)cc1 (stereo not drawn) | 4% | -8% | 6% | -3% | 28µM*
CCCCNC(=S)Nc1ccc2cn[nH]c2c1 | 0% | 6% | 5% | 1% | -11%
Cc1ccc(NC(=O)c2cccc(NC(=O)/C=C/c3ccco3)c2)cc1C | 1% | -6% | ? | -22% | 45µM*
COc1ccc(NC(=O)Cc2c(C(=O)O)[nH]c3ccccc23)cc1OC | . | . | . | -1% | 0%
CNC(=O)COC(=O)/C=C/c1ccco1 | 2% | 3% | -23% | 5% | 25µM*
COc1ccccc1NC(=O)NCc1ccc(C)n1C | 9% | -2% | -6% | 2% | 40µM*
CCOc1ccc(C(C)=O)cc1N1C(=O)C2C3C=CC(C3)C2C1=O (stereo not drawn) | 8% | 14% | 2% | 1% | ?
CC(=O)NC1C(=O)N(CCN2CCOCC2)c2ccc(Cl)cc21 (stereo not drawn) | 0% | ? | 9% | ? | -22%
CC(C)c1ccc(NC(=O)CSc2nc(=O)n(Cc3ccccn3)c3c2CCC3)cc1 | . | . | . | -4% | 7%
COc1ccc(/C=C/C(=O)Nc2ccc3nc(N4CCC(C)CC4)cc(C)c3c2)cc1OC | . | . | . | 1% | 0%
CCCS(=O)(=O)c1ncc(Cl)c(C(=O)N(Cc2ccccc2)Cc2ccco2)n1 | . | . | . | -4% | 5µM*
